High-throughput results from PubChem BioAssay.
Only some compounds are listed: those with a hit (about 10% of all), similar ones and a draw of the others.
ALDH1A1 block – qHTS Assay for Inhibitors of Aldehyde Dehydrogenase 1 (ALDH1A1); Purified ALDH1A1, NADH fluorescence, propionaldehyde substrate; Potency, µM (highest dose often 75.3 µM), for the others: at the top dose activity, negative = inhibition, actives largely listed as inhibitors; 220,000 tested, 7.3% active; Aldehyde dehydrogenase 1A1 (Homo sapiens), P00352; active = well fitted inhibition curve with a large enough effect, not every such curve was filed as active; inconclusive = small, poorly fitted or top-dose-only effect, or another doubt; inactive = no such curve, though single readings can be large or run the other way;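 also: potency is read from the fitted curve at half-maximal effect; plate controls were no enzyme wells and a reference inhibitor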
aGal spleen mod – qHTS Assay for Inhibitors and Activators of Human alpha-Galactosidase From Spleen Homogenate; Alpha-galactosidase A (Homo sapiens), P06280; human spleen homogenate, 4MU-alpha-Gal fluorescence, 40 min; Potency, µM (highest dose often 80 µM), for inactives: at the highest dose activity change, negative = inhibition, usual class: inhibitors; 240,000 tested, 0.008% active;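 also: potency is read from the fitted curve at half-maximal effect; 0% = enzyme with vehicle and -100% = no enzyme basal signal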
Target sequence (P06280 32-429 limits assumed): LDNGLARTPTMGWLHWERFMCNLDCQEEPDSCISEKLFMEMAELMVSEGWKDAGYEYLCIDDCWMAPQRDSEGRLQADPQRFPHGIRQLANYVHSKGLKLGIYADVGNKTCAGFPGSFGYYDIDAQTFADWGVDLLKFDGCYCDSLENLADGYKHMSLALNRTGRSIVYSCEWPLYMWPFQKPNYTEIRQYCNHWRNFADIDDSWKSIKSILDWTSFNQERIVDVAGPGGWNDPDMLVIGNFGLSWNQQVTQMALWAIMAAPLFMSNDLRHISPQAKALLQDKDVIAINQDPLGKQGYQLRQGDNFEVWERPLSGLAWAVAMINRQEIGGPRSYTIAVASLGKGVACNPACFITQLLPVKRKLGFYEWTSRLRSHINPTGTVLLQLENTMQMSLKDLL
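Human spleen homogenate (1 ug) was the enzyme source, with 4-methylumbelliferyl-alpha-D-galactopyranoside (1 mM final) in pH 5.0 citrate buffer with 0.01% Tween-20. Compounds were titrated; after 40 min at 37C, NaOH/glycine stop, 4-MU fluorescence read; AC50 from Hill fits.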
GLA inh pH 4.5 – qHTS Assay for Inhibitors of Human alpha-Galactosidase at pH 4.5; Alpha-galactosidase A (Homo sapiens), P06280; 230,000 tested, under 10 active; purified enzyme, 4-MU-alpha-Gal fluorescence, pH 4.5; activity change, negative = inhibition, % at 105 µM;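 also: 0% = full activity with enzyme and -100% = basal without enzyme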
HPGD block – qHTS Assay for Inhibitors of HPGD (15-Hydroxyprostaglandin Dehydrogenase); 150,000 tested, 4.3% active; Potency, µM, for inactives: at the top dose activity change, negative = inhibition, actives largely listed as inhibitors; purified HPGD, NADH fluorescence kinetic, PGE2 substrate; 15-hydroxyprostaglandin dehydrogenase [NAD(+)] (Homo sapiens), P15428; active = well fitted inhibition curve with a large enough effect, not every such curve was filed as active; inconclusive = small, poorly fitted or top-dose-only effect, or another doubt; inactive = no such curve, though single readings can be large or run the other way; also: potency is read from the fitted curve at half-maximal effect
Target sequence (P15428 whole entry, looked up): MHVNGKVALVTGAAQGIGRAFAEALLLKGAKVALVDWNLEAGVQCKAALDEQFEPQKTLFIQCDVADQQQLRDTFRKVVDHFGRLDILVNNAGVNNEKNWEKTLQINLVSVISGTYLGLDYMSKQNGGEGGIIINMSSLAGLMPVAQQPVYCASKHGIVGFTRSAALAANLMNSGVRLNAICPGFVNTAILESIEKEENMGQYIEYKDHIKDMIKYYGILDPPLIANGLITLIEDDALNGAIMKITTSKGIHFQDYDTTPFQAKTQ
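NADH formation kinetics: reaction with 30 uM PGE2 and 1 mM NAD+ (final), 20 nM enzyme, Tris-HCl pH 8 with Tween 20, after 15 min compound preincubation at room temperature. Fluorescence change, last versus first of five reads.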
PNC assembly inh – High Content Assay for Compounds that inhibit the Assembly of the Perinucleolar Compartment | activity change (PNC), negative = inhibition, % at 10 µM | 140,000 tested, 3.1% active | PC3M PTB-GFP, PNC prevalence imaging, 16 h; active compounds read low;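 active = readout at or below -70, meaning at least 70% loss of cells showing the perinucleolar compartment, a nuclear body marking cancer cells; inconclusive = readout between -30 and a set limit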;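 also: plate controls were DMSO wells for no effect and camptothecin positive control wells for full effect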
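Compounds are pinned in duplicate onto adhered PC3M cells stably expressing GFP-tagged PTB and incubated 16 h at 37 C. Cells are then fixed, nuclei stained with Hoechst, and PNC-positive cells counted.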
ALOX12 inhib – qHTS Assay for Inhibitors of 12-hLO (12-human lipoxygenase); Polyunsaturated fatty acid lipoxygenase ALOX12 (Homo sapiens), P18054; purified 12-hLO, xylenol orange hydroperoxide absorbance; Potency, µM (top dose mostly 57.1 µM), for the others: at the highest dose activity change, negative = inhibition, actives largely listed as inhibitors; 150,000 tested, 0.12% active; also: potency is read from the fitted curve at half-maximal effect; nearly all actives have a fitted effect of over 55% in size
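Hydroperoxide formation by human 12-lipoxygenase from 40 uM arachidonic acid was followed colorimetrically via ferric-xylenol orange complex, using the 573/405 nm absorbance ratio. Enzyme concentration was 150 nM, with 30 min reaction at room temperature.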
* marks the source's active call; other numbers are inactive results; ? = inconclusive; nt = no result shown; ! = a repeat was not active; [ ] = another dose, or the depositor's remark. Unless noted, calls follow the shape of the dose curve; as a rule, active = well fitted curve in the direction sought with a large enough effect; inconclusive = small, poorly fitted or top-dose-only effect, or another doubt; inactive = no such curve, though single readings can be large; an effect the other way counts as inactive or inconclusive. Unless noted, % is scaled to controls: 0 for no effect and ±100 for the full control effect.

SMILES | ALDH1A1 block | aGal spleen mod | GLA inh pH 4.5 | HPGD block | PNC assembly inh | ALOX12 inhib
COc1cccc(Cn2c(=O)c(-c3ccc(Cl)cc3)nc3cnc(N(C)C)nc32)c1 | ? | -2% | nt | -20% | nt | 1%
Cn1cccc1C(=O)Nc1nc(-c2ccccn2)cs1 | 14µM* | -6% | -2 | 28µM* | 35 | -1%
c1ccc(Cn2cc(CN3CCCCO3)c(-c3ccc4c(c3)OCO4)n2)cc1 | 32µM* | 0% | 0 | nt | nt | nt
CCNc1ncc2nc(-c3cccc(C#N)c3)c(=O)n(CCC#N)c2n1 | ? | ? | nt | -6% | nt | 0%
Cc1cc(C)n2c(SCC(=O)Nc3cc(C)on3)nnc2n1 | ? | -7% | 4 | ? | -100* | 4%
CCNc1ccccc(C(=O)/C=C/c2ccc3c(c2)OCO3)c1=O | 10µM* | -9% | -1 | 18µM* | -28 | ?
COc1ccc(CCNC(=O)CN2CCN(c3cccc(C(F)(F)F)c3)CC2)cc1 | 3% | 1% | -19 | -9% | 30 | 3%
CCOc1ccc(N/C=C/C(=O)c2ccc3ccccc3c2)c([N+](=O)[O-])c1 | -1% | -2% | 7 | -3% | 33 | 4%
CCCCC/C=C\C[C@@H](O)/C=C/C=C/C=C/[C@@H](O)CCCC(=O)O | 4% | 0% | -6 | -6% | nt | 0%
Cc1ccc(C)c2[nH]c(=O)c(CN(CC3CCCO3)C(=S)NCc3ccco3)cc12 (stereo not given) | nt | 5% | 0 | nt | nt | nt
CCc1ccc2c(c1)c1nc(C)sc1n2CC | 32µM* | -3% | -3 | 28µM* | 56 | ?
Cc1cc(C)n2nc(SCCC(=O)NCCc3ccccc3)nc2n1 | 5% | 6% | 0 | -14% | 36 | -1%
O=C(NCc1ccccn1)c1ccc(Cl)cc1Cl | 7% | 13% | -2 | 20µM* | ? | -5%
CCCCC(=O)Nc1ccc2c3c(cccc13)C(=O)N2CC | 7.1µM* | -1% | -4 | -15% | 23 | -3%
COC(=O)C(C(=O)OC)C1O[C@@]23COCCC2(C)C3c2ccccc21 (stereo not given in full) | -5%[13.5 µM] | -2%[17.5 µM] | nt | nt | nt | nt
COc1ccc(-n2c(SCC(=O)Nc3ccc(Br)cc3)nc(O)cc2=O)cc1 | nt | 9% | -2 | nt | nt | nt
Cc1cc(O)c2c(c1O)C(=O)c1c(O)cc(C)c(O)c1C2=O | -8% | 13% | 7 | -14% | nt | -9%
NS(=O)(=O)c1ccc(CCNC(=O)CSc2nc3ccsc3c(=O)n2CCCCC(=O)O)cc1 | -5% | 0% | -7 | nt | nt | nt
O=c1nc2ccccc2c2n1CC(CN1CCN(c3ccccc3)CC1)N2 (stereo not given) | 3% | -1% | nt | nt | nt | nt
CCCCC[C@H](O)/C=C/[C@H]1C=CC(=O)[C@@H]1C/C=C\CCCC(=O)O | 40µM*! | 4% | 14 | 22µM*! | -96* | -15%
CCN1C=C(Cc2cccs2)C2=C(C1)C(c1cccs1)C(C#N)=C(N)O2 (stereo not given) | 20µM* | 7% | -13 | -24% | -24 | -29%
O=C(c1cccc(F)c1)N(Cc1nc2ccccc2c(=O)[nH]1)C1CCCC1 | -9% | -4% | 3 | nt | nt | nt
C=CCNC(=S)Nc1ccc2cn[nH]c2c1 | ? | 6% | 3 | nt | nt | nt
CCOC(=O)c1oc2ccccc2c1CSc1nnnn1-c1ccccc1 | 6.3µM* | 3% | -5 | -13% | -7 | -7%
O=C(O)c1ccccc1NS(=O)(=O)c1ccc2c3c(cccc13)C(=O)N2 | -3% | 15% | 3 | -11% | 7 | -1%
SMILES | ALDH1A1 block | aGal spleen mod | GLA inh pH 4.5 | HPGD block | PNC assembly inh | ALOX12 inhib
O=C(/C=C/Nc1ccc(Cc2ccc(N/C=C/C(=O)C(F)(F)F)cc2)cc1)C(F)(F)F | -4% | -18% | 1 | -17% | -85* | 0%
Brc1ccc(Oc2nsnc2N2CCOCC2)cc1 | 4% | ? | 2 | -15% | 10 | -5%
CCc1cc2c(nc1CC)CCN(CC/C(C)=N/OCC[C@@H]1C=C[C@H](OC(C)=O)[C@H](COC(C)=O)O1)C2 | 2%[13.5 µM] | 12%[17.5 µM] | nt | nt | nt | nt
COc1ccccc1N1CCN(C(=O)CSc2nc3ncnc(N)c3[nH]2)CC1 | 28µM* | -7% | 2 | -12% | ? | -3%
CC(C)CCN=Cc1c(O)n(-c2ccccc2)c(=O)c2ccccc12 | -11% | -4% | -4 | -13% | ? | 2%
CCN(C(=O)CN1CCOCC1)c1c(N)n(Cc2ccccc2)c(=O)[nH]c1=O | 14% | 4% | -16 | nt | nt | nt
COCCn1c(SCC(=O)Nc2cc(C)on2)nnc1-c1ccco1 | ? | 0% | -5 | -6% | -23 | -1%
CCN1CCCC1CN=Cc1c(O)n(-c2ccccc2)c(=O)c2ccccc12 (stereo not given) | ? | -4% | -10 | -28% | -92* | -2%
CCc1ccc2oc(-c3cc(N)ccc3O)nc2c1 | ? | 1% | 1 | -16% | -27 | -14%
O=C1OC2(CCCCC2)OC(=O)C1=CNc1nc2ccccc2s1 | 11µM* | 4% | -4 | -10% | ? | -12%
Nc1nc(SCC(=O)c2ccc(Oc3ccccc3)cc2)n[nH]1 | 14µM* | -3% | -1 | -30% | ? | -11%
CCOc1cc2c(cc1OCC)C(c1ccccc1)N(c1ccc(C(=O)O)cc1)C(=O)C2 (stereo not given) | nt | -8% | -6 | nt | nt | nt
O=C(NNC(=O)c1sc2cccc(Cl)c2c1Cl)Nc1ccccc1 | ? | -1% | -3 | -8% | ? | -4%
Oc1ccc(-c2n[nH]c(=S)n2Cc2ccccc2)cc1 | 20µM* | -5% | -2 | ? | 4 | -4%
COCCn1c(=O)c2cc3c(=O)n(CCOC)c(=O)c3cc2c1=O | 18µM* | 4% | -4 | -6% | -26 | 2%
CCn1nnnc1SCC(=O)Nc1cc(C)on1 | -8% | 3% | 5 | 6% | -2 | 0%
Cc1[nH]c2ccccc2c1C(=O)COC(=O)c1ccc([N+](=O)[O-])s1 | 11µM* | 2% | -1 | nt | nt | nt
Cc1cccc(C(=O)NC2CCN(S(=O)(=O)c3ccccc3)CC2)c1 | ? | -7% | -1 | nt | nt | nt
O=C(CSc1nnnn1C1CCCCC1)Nc1nc2c(s1)CCCC2 | 7.9µM* | 8% | 2 | -7% | 24 | -10%
CC1(C)S[C@@H]2[C@H](C(=O)O)N=C(Cc3ccccc3)N2[C@H]1C(=O)O | 0%[13.5 µM] | nt | nt | -4% | nt | -3%[11.4 µM]
O=C(NCc1ccco1)c1cccc(F)c1 | -3% | -17% | 9 | ? | 5 | -2%
